According to PubChem BioAssay (NCI):
About 83,000 compounds went through this panel and 20% of them were active in at least one assay; those are over-represented in the sample as a whole.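 Growth was measured after 48 h exposure to one concentration of compound in 96-well plates. Values under 10 count as active.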

Experiments:
Experiment in all cases: NCI-60 one-dose screen, 48 h (100 = growth as untreated, 0 = no growth, -100 = all killed)
Conditions in all cases: 10 µM unless noted
[1] = system: DU-145 prostate
[2] = system: K-562 leukemia
[3] = system: MALME-3M melanoma
[4] = system: MDA-MB-231 breast
[5] = system: RXF 393 renal
[6] = system: SF-268 CNS
[7] = system: SF-295 CNS
[8] = system: SF-539 CNS
[9] = system: UACC-257 melanoma
[10] = system: M14 melanoma
[11] = system: HT29 colon
[12] = system: SNB-75 CNS
[13] = system: SNB-19 CNS
[14] = system: U251 CNS
[15] = system: PC-3 prostate
[16] = system: SK-MEL-5 melanoma
[17] = system: UACC-62 melanoma
[18] = system: LOX IMVI melanoma
[19] = system: SK-MEL-28 melanoma
[20] = system: HCT-15 colon

Measured: growth

COc1c(O)c2c3c(c1OC)-c1ccccc1CC3N(S(=O)(=O)c1ccc(C)cc1)CC2 (stereo unspecified)
inactive: [1] 36.5% | [2] 23% | [3] 58.6% | [4] 52.7% | [5] 58.6% | [6] 55.1% | [7] 85.2% | [8] 41.2% | [9] 54.7% | [10] 31.2% | [11] 121% | [12] 22.8% | [13] 61.6% | [14] 22.5% | [15] 48.5% | [16] 21.8% | [17] 58% | [18] 51.7% | [19] 53.2%

COc1ccc(-n2ncc3c2ccc2cc(S(=O)(=O)c4ccccc4)c(=O)n(C)c23)cc1
inactive: [1] 77.7% | [2] 113% | [3] 88.7% | [4] 74% | [5] 67.9% | [6] 69.2% | [7] 96.5% | [8] 63.7% | [9] 92.9% | [10] 92.8% | [11] 81.2% | [12] 49.6% | [13] 92.7% | [15] 86.7% | [16] 95.9% | [17] 87.8% | [18] 86% | [19] 91.2%

COC(=O)C1C2CC3c4[nH]c5cc(OC)ccc5c4CCN3CC2CC(OC2CCCCO2)C1OC (stereo unspecified)
inactive: [1] 111% | [2] 95.2% | [3] 104% | [4] 96.8% | [5] 104% | [6] 101% | [7] 102% | [8] 97.6% | [9] 98.6% | [10] 103% | [20] 99.8% | [12] 84.4% | [14] 97% | [15] 87.1% | [17] 99.3% | [18] 95.4% | [19] 101%

CCOC(=O)c1c(Cl)c2c(n1Cc1ccc(OC)cc1)-c1oncc1CCC2
inactive: [1] 118% | [2] 92.1% | [3] 119% | [4] 77.2% | [5] 80.5% | [6] 95.9% | [7] 99% | [8] 93.3% | [9] 96.1% | [10] 108% | [11] 78.8% | [12] 75% | [14] 89.3% | [16] 72.1% | [17] 73.6% | [18] 77.8% | [19] 101%
